Among the test systems are RPMI-8226 leukemia; OVCAR-8 ovarian; OVCAR-5 ovarian; OVCAR-4 ovarian; SK-OV-3 ovarian; IGROV1 ovarian; OVCAR-3 ovarian; HS 578T breast; NCI/ADR-RES ovarian; T-47D breast; BT-549 breast; MDA-MB-435 melanoma; SW-620 colon; MCF7 breast; HCT-116 colon; HCC-2998 colon; KM12 colon; SR leukemia.
Holding throughout (experiment): NCI-60 one-dose screen, 48 h (100 = growth as untreated, 0 = no growth, -100 = all killed)
What all share (details): 10 µM unless noted

The values below come from PubChem BioAssay (NCI).

SMILES strings stand for the structures. This is part of a sample that, as a whole, favours compounds with a hit. Of some 83,000 tested, about 20% had one in any assay.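 Treatment: one concentration, 48 hours, 96-well format. Scoring: percent growth, with anything below 10 considered active.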 A number with no mark means an inactive call. Active and inactive are the calls of the source.

Take `COc1cc(/C=C/c2cc(/C=C/c3ccc(O)c(OC)c3)n(-c3ccc(Cl)cc3)c(=O)n2)ccc1O`: the growth in the assay with RPMI-8226 leukemia was 64.5%; with OVCAR-8 ovarian, 107%; with OVCAR-5 ovarian, 103%; in the assay with OVCAR-4 ovarian it was 78.3%; with SK-OV-3 ovarian it was 89.7%; with IGROV1 ovarian, 8.57% (active). For the same compound, the growth with OVCAR-3 ovarian is 83.8%; in the assay with HS 578T breast, 87.4%; in the assay on NCI/ADR-RES ovarian it was 96.5%; in the assay with T-47D breast, 86%; in the assay on BT-549 breast it was 66.9%; in the assay on MDA-MB-435 melanoma, 74.9%. Besides, the growth was 85.6% with SW-620 colon; 47.6% in the assay with MCF7 breast; 50.6% in the assay on HCT-116 colon; 104% in the assay with HCC-2998 colon; 77% with KM12 colon.

Regarding `CCCCCCCN(CCCCCCC)C(=N)c1ccnc2ccccc12`, the growth was -44.5% (active) in the assay with SR leukemia; -40.8% (active) in the assay with OVCAR-8 ovarian; 34.7% in the assay on OVCAR-5 ovarian; 5.2% (active) in the assay on OVCAR-4 ovarian; 36.8% with SK-OV-3 ovarian; 4.57% (active) in the assay with IGROV1 ovarian. Besides, the growth is -41.8% (active) with OVCAR-3 ovarian; -43.6% (active) in the assay on HS 578T breast; -52.5% (active) in the assay on NCI/ADR-RES ovarian; -39.9% (active) with T-47D breast; 56% with BT-549 breast; -88.5% (active) in the assay with MDA-MB-435 melanoma. For the same compound, the growth in the assay on SW-620 colon was -75.9% (active); with MCF7 breast it was -62.2% (active); in the assay with HCT-116 colon it was -83.7% (active); in the assay with KM12 colon, -16.8% (active).

Consider `Cc1cc(N=O)cc(C(C)(C)C)c1O`, for which the growth with SR leukemia is 98.9%; in the assay on OVCAR-8 ovarian it was 103%; with OVCAR-5 ovarian, 108%; in the assay with OVCAR-4 ovarian, 97.7%; with SK-OV-3 ovarian, 75.8%; in the assay with IGROV1 ovarian it was 98.6%. Further, the growth was 105% in the assay on OVCAR-3 ovarian; 90.8% in the assay with HS 578T breast; 99.3% with NCI/ADR-RES ovarian; 85.4% with T-47D breast; 97.7% in the assay with BT-549 breast; 99.4% in the assay with MDA-MB-435 melanoma. Besides, the growth was 94.8% with SW-620 colon; 93.6% with MCF7 breast; 88.1% in the assay with HCT-116 colon; 106% in the assay with HCC-2998 colon; 102% with KM12 colon.

In the case of `CN(C)CCCCC(C(=O)CBr)(c1ccccc1)c1ccccc1`, the growth is 8.41% (active) in the assay with SR leukemia; 25.8% in the assay with OVCAR-8 ovarian; 45.2% in the assay with OVCAR-5 ovarian; 12.1% in the assay on OVCAR-4 ovarian; 79.1% with SK-OV-3 ovarian; 44.4% with IGROV1 ovarian. Further, the growth in the assay with OVCAR-3 ovarian was -44% (active); in the assay on HS 578T breast it was 24.2%; with NCI/ADR-RES ovarian, 43.9%; in the assay on T-47D breast it was -54.2% (active); in the assay on MDA-MB-435 melanoma it was 36.3%; in the assay on SW-620 colon, -49.7% (active). Moreover, the results for the growth in the assay with MCF7 breast, with HCT-116 colon and with KM12 colon were 3.55% (active), -60.1% (active) and 68.8%, respectively.

Consider `O=P(O)(c1ccccc1)c1ccccc1I`, for which the growth with SR leukemia is 88.8%; in the assay on OVCAR-8 ovarian it was 98.2%; in the assay with OVCAR-5 ovarian, 103%; in the assay with OVCAR-4 ovarian it was 102%; with SK-OV-3 ovarian, 86.8%; with IGROV1 ovarian, 96.2%. Also, the growth was 108% with OVCAR-3 ovarian; 97% in the assay with HS 578T breast; 98.8% with NCI/ADR-RES ovarian; 84.5% with T-47D breast; 100% in the assay with BT-549 breast; 104% in the assay with MDA-MB-435 melanoma. Besides, the growth with SW-620 colon is 94.9%; with MCF7 breast it was 96.6%; in the assay with HCT-116 colon it was 76.7%; with HCC-2998 colon, 107%; with KM12 colon, 103%.

In the case of `O=C1Nc2ccccc2/C1=C/c1cn(CCCn2c3ccccc3c(=O)c3ccccc32)c2ccccc12`, the growth was 90% in the assay on RPMI-8226 leukemia; 85% with OVCAR-8 ovarian; 103% in the assay on OVCAR-5 ovarian; 88.1% in the assay with OVCAR-4 ovarian; 86.6% with SK-OV-3 ovarian; 45.8% with IGROV1 ovarian. Besides, the growth with OVCAR-3 ovarian is 84.9%; with HS 578T breast it was 85.2%; with NCI/ADR-RES ovarian it was 90.3%; with T-47D breast, 74.1%; in the assay with BT-549 breast it was 84.6%; in the assay on MDA-MB-435 melanoma it was 94.6%. Besides, the growth was 98.4% with SW-620 colon; 47.3% in the assay with MCF7 breast; 87% with HCT-116 colon; 96.3% in the assay on HCC-2998 colon; 88.3% with KM12 colon.

Regarding `COc1ccc(-c2cc(-c3cccs3)n(N=O)c(=O)c2C#N)cc1`, the growth is 88.4% in the assay on RPMI-8226 leukemia; 97.4% with OVCAR-8 ovarian; 94.4% in the assay on OVCAR-5 ovarian; 100% in the assay on OVCAR-4 ovarian; 105% in the assay on SK-OV-3 ovarian; 100% with IGROV1 ovarian. In addition, the growth with OVCAR-3 ovarian is 123%; in the assay with HS 578T breast, 101%; in the assay on NCI/ADR-RES ovarian it was 102%; in the assay on T-47D breast, 97.4%; in the assay with BT-549 breast, 104%; with MDA-MB-435 melanoma, 125%. Moreover, the growth was 112% in the assay on SW-620 colon; 95.8% in the assay on MCF7 breast; 105% in the assay with HCT-116 colon; 112% in the assay on HCC-2998 colon; 109% in the assay with KM12 colon.

As to `CCOC(=O)C/C(=C\c1ccccc1)C(C)=O`, the growth in the assay on RPMI-8226 leukemia was 95%; with OVCAR-8 ovarian, 90.9%; with OVCAR-5 ovarian, 108%; in the assay on OVCAR-4 ovarian, 112%; in the assay on SK-OV-3 ovarian, 75.1%; in the assay with IGROV1 ovarian, 109%. Also, the growth with OVCAR-3 ovarian was 107%; with HS 578T breast, 108%; with NCI/ADR-RES ovarian, 110%; in the assay with T-47D breast, 68.1%; in the assay on BT-549 breast, 98.4%; in the assay with MDA-MB-435 melanoma, 109%. The growth in the assay with SW-620 colon was 103%; in the assay with MCF7 breast, 101%; in the assay with HCT-116 colon, 88.7%; in the assay with HCC-2998 colon, 107%; in the assay with KM12 colon, 101%.
